The supplement of paper PMC3842684

Assays:
[1] = tested on: P. falciparum NF54-pfs16-GFP early (I-III) stage gametocytes; experiment: relative % inhibition of viable gametocyte number; higher = more gametocytocidal; conditions: stage: early (I-III) gametocyte, incubation 72 h
In short: (§1)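 Compound was tested in duplicate at 5 or 0.5 µM on magnet-isolated NF54 pfs16-GFP gametocytes, taken either early (I/IIa, day 2) or late (day 8) and plated at 10% parasitaemia, 0.1% haematocrit. Incubation ran 72 h at 37°C, 5% CO2, 5% O2, followed by overnight MitoTracker Red staining and confocal imaging. Relative inhibition, based on counts of elongated GFP objects with above-cut-off MitoTracker signal, was normalised to in-plate vehicle and positive-control wells.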

[2] = tested on: P. falciparum NF54-pfs16-GFP late (IV-V) stage gametocytes; experiment: as above; conditions: stage: late (IV-V) gametocyte, incubation 72 h
In short: as §1

Compound	relative % inhibition ([1]; 0.5 µM) [%]	relative % inhibition ([1]; 5 µM) [%]	relative % inhibition ([2]; 0.5 µM) [%]	relative % inhibition ([2]; 5 µM) [%]
CC(=O)c1ccc(NC(=O)CSc2nc(-c3ccccc3Cl)ns2)cc1	3.99	39.1	22.2	5.88
CCOC(=O)C1=CN(C)C=C(C(=O)OCC)C1c1cc(Br)c(OCC)c(OC)c1	38.1	89.7	16.5	37.9
CCn1c(SCC(=O)Nc2cc(C(F)(F)F)ccc2Cl)nc2ccccc2c1=O	27.2	5.95	5.8	-6.79
COc1ccc(C(=O)Nc2nonc2-c2ccc(OC)c(OC)c2)cc1Cl	33.4	31.6	13.1	59.1
CN(C)CCCNc1c2ccccc2nc2ccccc12	85.1	101	57.9	101
CCC(c1ccccc1)c1nn2c(-c3cccs3)nnc2s1 (stereo unspecified)	-3.13	-13.5	8.5	12.4
O=C(NCC(c1ccsc1)N1CCCCCC1)c1ccc(C(F)(F)F)cc1 (stereo unspecified)	-5.22	0.803	-0.775	5.04
O=C(Nc1cccc(C2=NCCN2)c1)Nc1cccc(C2=NCCN2)c1	9.97	6.29	10.7	-30.3
CSc1ccccc1C(=O)Nc1nc(-c2ccccn2)cs1	27.3	92.9	19.1	96.9
COc1ccc2nc(C)cc(Nc3cccc(O)c3)c2c1	2.97	3.08	-18.7	-9.92
O=C(NC1CCN(Cc2ccccc2)CC1)c1cc2nc(-c3ccc(Cl)s3)cc(C(F)(F)F)n2n1	3.66	-15.9	21.4	25
COc1cc2c3cc1Oc1c(OC)c(OC)cc4c1C(Cc1ccc(O)c(c1)Oc1ccc(cc1)CC3N(C)CC2)N(C)CC4 (stereo unspecified)	1.03	73.4	-24.9	23.7
Cc1cc(Nc2ccc(Cl)cc2)n2nc(C(F)(F)F)nc2n1	4.02	-6.02	7.36	-10.1
O=C(NC(c1ccccc1)c1ccc2cccnc2c1O)c1ccccc1 (stereo unspecified)	31.4	95.3	35.8	86.9
CCN(CC)CCCNc1ccnc2cc3ccccc3cc12	11	-7.44	-7.72	-8.3
O=C(Nc1ccc(CN2CCOCC2)cc1)c1ccc(-c2cc(Cl)ccc2Cl)o1	-3.41	20.9	-18.1	21.4
COc1cc(OC)cc(N2C(=O)N(Cc3ccc(C(C)(C)C)cc3)c3ccccc3S2(=O)=O)c1	10	6.11	4.34	35.7
COc1ccccc1CNC(=O)C1c2ccccc2C(=O)N(CC(C)C)C1c1cccs1 (stereo unspecified)	-0.661	31.9	-10.4	-4.52
c1ccc2c(NCCc3c[nH]c4ccccc34)c3ccccc3nc2c1	37.7	89.1	-14.3	29.7
COc1ccc(C2Sc3ccccc3N=C3C2=C(O)c2ccccc23)cc1 (stereo unspecified)	6.74	20.4	24	51.1

Compound	relative % inhibition ([1]; 0.5 µM) [%]	relative % inhibition ([1]; 5 µM) [%]	relative % inhibition ([2]; 0.5 µM) [%]	relative % inhibition ([2]; 5 µM) [%]
COc1cc(SC)ccc1C(=O)N1CCCC(C)C1 (stereo unspecified)	-24.7	-6.96	5.64	6.01
COc1ccc(-c2nc(N3CCN(C(=O)C4CCCCC4)CC3)c3c4c(sc3n2)CCCC4)cc1	-24.1	55.7	92.2	86.8
Cn1c(C(=O)c2cccc3ccccc23)nc2ccccc21	3.04	19.9	9.04	5.95
CCCCNc1nc(NC(C)(C)C)nc(NC(C)(C)C)n1	-7.87	40.6	31.7	43.5
CCc1ccc(Nc2cc(C)c3ccc(O)cc3n2)cc1	1.9	99.6	16.3	56.6
O=C(Nc1ccsc1C(=O)NC1CCCCC1)c1ccc(F)cc1	-1.56	19.9	-4.86	-23.6
O=C(Nc1ccccc1O)c1ccc(-c2ccc(Cl)cc2Cl)o1	21.2	-5.25	19.3	17.5
COc1ccc(-c2cn3c(C(=O)Nc4ccccc4Cl)c(-c4ccccc4)c4c3n2CCCC4)cc1	10.5	30.9	4.28	22.5
CCN(CC)c1cc(C)c2cc(NC(=O)c3cccc(OC)c3)ccc2n1	15.1	16.1	-0.167	86.7
CC(C)CNC(=O)c1c(N)n(CCc2ccccc2F)c2nc3ccccc3nc12	-1.27	3.8	3.01	8.27
COc1ccccc1N=C1C(=O)c2ccccc2C(O)=C1N1CCCCC1	21.8	44.6	-11.2	10.5
Oc1ccccc1CNCC12CC3CC(CC(C3)C1)C2	91.6	84.2	44.7	29.3
COc1ccc(C(=O)Nc2ccc3nc(N4CCCCC4)cc(C)c3c2)cc1OC	-8	7.62	3.3	51.2
CCOC(=O)c1ccc2nc(-c3ccccc3)cc(O)c2c1	2.53	2.35	50.6	102
CCOc1ccc(CN2CCN(CC(O)COc3ccc(OCC(O)CN4CCN(Cc5ccc(OCC)cc5)CC4)cc3)CC2)cc1 (stereo unspecified)	6.71	74.7	-16.8	8.51
COc1ccc2c(c1)OC(O)(C(F)(F)C(F)(F)F)CC2=O (stereo unspecified)	-12.9	-4.42	8.91	10.1
Cc1sc(NC(=O)c2ccco2)c(C(c2cccnc2)N2CCC(Cc3ccccc3)CC2)c1C (stereo unspecified)	-12.2	85.7	14.3	106
CCCC(c1nnnn1C1CCCCC1)N1CCN(C(=O)c2ccco2)CC1 (stereo unspecified)	0.873	-28.3	-2.74	2.82
CCCCOC(=O)c1ccc(Nc2cc(C)nc3ccc(OC)cc23)cc1	-28.1	70	13.1	18.5
